# Experimental data: PubChem BioAssay AID1259415 (National Center for Advancing Translational Sciences (NCATS), 2018)
# About 18,000 (4.4%) of roughly 410,000 compounds were called active. Inconclusive results (about 7%) are left out. Shown is part of a subset that was picked to be rich in actives. A number with no mark means an inactive call. No stated cut-off is given here; in the data, active means activity change below about -60%; inconclusive means no clear call, values can overlap the other calls; inactive means above about -39%.
# Assay: qHTS Assay for inhibitors of the human cytomegalovirus (HCMV)
# Conditions: HFF cells, HCMV-luciferase reporter, 72 h; at 57.5 µM; active compounds read low
# Outline: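 Screen run at 2 compound doses on HFFs infected with reporter HCMV, MOI 1 PFU/cell. Luciferase activity from cell lysates at 72 h post infection gave inhibition relative to buffer-only and Salinomycin wells.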
# On the % scale 0 is the no-effect control and ±100 the full control effect.
row,SMILES,"activity change, negative = inhibition"
1,CCN(CC)CCCNC(=O)c1ccc2c(=O)n(Cc3ccc4c(c3)OCO4)c(=S)[nH]c2c1,69.4%
2,CC(C)NC(=O)c1ccccc1S(=O)c1ccccc1C#N (stereo unspecified),-72.2% (active)
3,Cc1ccc(OCCC(=O)Nc2ccc(S(=O)(=O)Nc3nccs3)cc2)cc1,-11.9%
4,CCOC(=O)c1cc(C(=O)Nc2ccc(S(=O)(=O)Nc3ccc(OC)cc3)cc2)nn1C,2.74%
5,CCOC(=O)C(=Cc1ccccc1OC)C(=O)OCC,-65.2% (active)
6,COc1ccccc1C(=O)Nc1c(C(=O)Nc2ccc(C)cc2)oc2ccccc12,14.6%
7,CCOCCCNC(=O)c1c(NC(=O)Cc2coc3c(C)c(C)ccc23)sc2c1CCC2,-19.7%
8,CCN(CCCNC(=O)c1cc(Nc2ccc(OC)cc2)nc2ccccc12)c1cccc(C)c1,-61.5% (active)
9,Cc1ccc(Cl)cc1N(C)C(=O)C1CCCN(c2ncnc3onc(-c4ccc(F)cc4)c23)C1 (stereo unspecified),-73.3% (active)
10,Cc1cc(NC(=O)c2cc(-c3cccs3)on2)nn1Cc1ccc(Cl)cc1,-28.3%
11,COC(=O)c1ccc(S(=O)(=O)c2ccc(C(=O)OC)s2)s1,23.7%
12,O=C(COc1cc(Cl)c(Cl)cc1Cl)NC(=O)NC1CCCC1,65.3%
13,O=C(NNc1nc(N2CCCC2)nc(N2CCCC2)n1)c1ccccc1,-66.4% (active)
14,CCOc1ccccc1Nc1nnc(SCc2ccc(C(=O)OC)o2)s1,-61.9% (active)
15,CCOC(=O)c1c(C)oc2nc(C)nc(Nc3ccc(CC)cc3)c12,8.66%
16,COc1ccccc1N(C)S(=O)(=O)c1ccc(C(=O)NC2CCCCCC2)cc1,-30.1%
17,N#Cc1ccc(CSc2nnc(-c3ccccn3)n2-c2ccc(Cl)cc2)cc1,-9.16%
18,Cc1nc2ccn(Cc3cccnc3)c(=O)c2cc1C(=O)N1CCN(c2ccccc2F)CC1,10.9%
19,CCOc1ccccc1NC(=O)Cn1nnc(C(=O)NCc2cccs2)c1N,-78.3% (active)
20,COc1cccc(NC(=O)c2nn(C34CC5CC(CC(C5)C3)C4)cc2[N+](=O)[O-])c1,-71.1% (active)
21,COc1ccc(CCNC(=O)CSCc2ccc(Br)cc2)cc1OC,-9.05%
22,CCCS(=O)(=O)Nc1cccc(-c2cn3ccsc3n2)c1,-0.309%

row,SMILES,"activity change, negative = inhibition"
1,COCC(C)n1c(C)cc(C(=O)CSc2cc(C)c3ccccc3n2)c1C (stereo unspecified),-3.64%
2,CCCCNc1c(-c2cccc(Sc3ccc(OC)cc3)c2)nc2ccccn12,-28.4%
3,Cc1[nH]c2ccccc2c1C(=O)C(C)Sc1nnc(C2CC2)o1 (stereo unspecified),0%
4,COc1ccc(C(C)=O)cc1COc1ccc(Cl)c(C)c1,-1.3%
5,CCc1ccc(OCC(=O)OCC(=O)c2c(N)n(C)c(=O)n(C)c2=O)cc1,-68.3% (active)
6,CC(C)C[C@@H](COCc1ccc(Cl)cc1)N1CCN(C(=O)c2ccc(Cl)cc2Cl)CCC1=O,-13.1%
7,COc1ccccc1N1CCN(C(=O)c2cc(=O)c3cc(C)cc(C)c3o2)CC1,-72.5% (active)
8,CCNC(=O)C1CCCN(C(=O)c2cc(F)ccc2C)CC1 (stereo unspecified),-4.35%
9,CCN(C(=O)Cn1cc(S(=O)(=O)N2CCN(c3ccccc3F)CC2)c2ccccc2c1=O)c1ccc(C)c(C)c1,3.86%
10,Cc1ccccc1CNC(=O)CCc1cn(Cc2ccccc2C)c2ccccc12,-37.2%
11,CNS(=O)(=O)c1cccc(C(=O)NC2CCCc3ccccc32)c1 (stereo unspecified),-19.2%
12,COc1cc(OC)c(NC(=O)c2cnc(N3CCCC3)nc2C)cc1Cl,-14.2%
13,COc1ccccc1-c1noc(-c2ccc(NCc3ccccc3)c([N+](=O)[O-])c2)n1,0.104%
14,CC(=O)c1ccc(NC(=O)CSc2nnc(NC(=O)Nc3ccccc3)s2)cc1,103%
15,CCOC(=O)N1CCN(Cc2nnc(-c3ccccc3Cl)o2)CC1,-96.5% (active)
16,CCOC(=O)CC1(NC(=O)c2cc(COc3cncc(Cl)c3)on2)CCCCC1,-73.4% (active)
17,CC(C)OC(=O)c1ccc(COc2ccc3ccc(=O)oc3c2)o1,-15.4%
18,CCOc1ccc(CNC(=O)C2CCCN(c3nnc(C)c4c(C)n(-c5ccccc5)nc34)C2)cc1 (stereo unspecified),-67.7% (active)
19,CN(C)S(=O)(=O)c1cccc(NC(=O)COC(=O)C2(c3ccccc3F)CCCC2)c1,-26.2%
20,Cc1cc(OCCCC(=O)NCCN2C(=O)S/C(=C\c3cccnc3)C2=O)ccc1Cl,-21.9%
21,COc1ccccc1CNC(=O)C(Cc1ccccc1)NS(=O)(=O)c1ccc2c(c1)oc(=O)n2C (stereo unspecified),5.72%
22,CC(=O)Nc1cc(C(=O)NCc2ccc(F)cc2Cl)ccc1Sc1ccc(Cl)cc1,5.5%

row,SMILES,"activity change, negative = inhibition"
1,C=CCSc1nc(N)cc(=O)[nH]1,-24.3%
2,CCOc1ccc2oc(C(=O)N(CC)CC(=O)Nc3ccc(NC(C)=O)cc3)c(C)c2c1,-18.7%
3,O=C(N/N=C/c1ccccn1)c1cccc(NC(=O)c2ccc(Cl)cc2)c1,-69.8% (active)
4,O=C(CC(CC(=O)c1ccccc1)c1ccco1)c1ccccc1,-38.2%
5,CCOc1cccc2cc(-c3cn4c(n3)sc3cc(C)ccc34)c(=O)oc12,0.706%
6,CC(C)Oc1ccccc1C(=O)NC(CO)C(=O)O (stereo unspecified),0.22%
7,O=C(CSc1ccc(-c2ccco2)nn1)NCc1ccc2c(c1)OCO2,-3.61%
8,CC1CCCCC1NC(=O)COC(=O)Cc1ccc(Cl)cc1 (stereo unspecified),26.8%
9,Cc1ccc(C)c(NC(=O)Cn2ccn(-c3ccc(F)cc3)c(=O)c2=O)c1,-35.9%
10,CCc1ccccc1NC(=O)Cn1c(=O)n(-c2cccc(C)c2)c(=O)c2c1c1cc(OC)ccc1n2C,-23.1%
11,CCOC(=O)C1CCN(c2nc3c(S(=O)(=O)c4ccc(CC)cc4)nnn3c3ccc(Cl)cc23)CC1,10.1%
12,CCOc1ccc(C(CC(=O)O)n2cnnn2)cc1OC (stereo unspecified),-29.4%
13,CCCn1ccc2c(OCC(=O)NCc3ccc(F)cc3)cccc2c1=O,13.2%
14,Cc1ccc(-c2ccc(CCC(=O)O)n2-c2ccc(C(N)=O)cc2)cc1,15%
15,O=C(COc1ccc(S(=O)(=O)N2CCCC2)cc1[N+](=O)[O-])N1CCCCC1,-8.38%
16,O=C(CC1N=C2c3ccccc3N=C(SCc3cccc(Cl)c3)N2C1=O)NCc1ccc2c(c1)OCO2 (stereo unspecified),-15.6%
17,CCc1cc2c(SCC(=O)Nc3ncc(Cl)c(C)c3Cl)ncnc2s1,-15.5%
18,Cc1c(NC(=O)c2c([N+](=O)[O-])cnn2C)c(=O)n(-c2ccccc2)n1C,7.76%
19,NC(=O)c1sc2nc3c(c(-c4ccccc4)c2c1N)CCC3,-93.9% (active)
20,CC(=O)Nc1cc(C(=O)NCc2ccc(F)cc2)ccc1Sc1ccc(F)cc1,-2.97%
21,c1ccc2c(c1)OCC(c1nn3cnnc3s1)O2 (stereo unspecified),-4.38%
22,COc1cc(NC(=O)c2cc(C3CC3)nc3c2c(C)nn3-c2ccccc2)cc(OC)c1,-30%

row,SMILES,"activity change, negative = inhibition"
1,Nc1nc(SCC(=O)Nc2ccc(Cl)c([N+](=O)[O-])c2)n[nH]1,-9.65%
2,CCC(=O)N1CCc2cc(S(=O)(=O)NC(C(=O)N3CCc4ccccc4C3)C(C)C)ccc21 (stereo unspecified),-14.7%
3,COc1cccc(-c2nc(S(=O)(=O)c3ccc(C)cc3)c(NCc3ccccc3)o2)c1,2.24%
4,COC(=O)[C@@H]1[C@@H](CO)[C@@H]2Cn3c(cccc3=O)[C@H]1N2CC1CCCC1,13.6%
5,COc1ccc(S(=O)(=O)N2CCN(C(=O)c3cccs3)CC2)cc1OC,1.26%
6,Cc1ccc(Cl)cc1-n1ncc2c(N3CCC(C(N)=O)CC3)ncnc21,-7.89%
7,Cn1cccc1Cc1nnc(SCC(=O)NCc2ccc3c(c2)OCO3)n1CCc1ccccc1,-7.07%
8,COc1ccc(CN2CCCCC2C)cc1OC (stereo unspecified),13.3%
9,CC[C@H](C)[C@H]1CNC(=O)C(=O)N1CC1CCN(CCc2ccc(OC)c(OC)c2)CC1,15.6%
10,COc1ccc(NC(=O)COC(=O)CNC(=O)C2CCCCC2)cc1,16%
11,COc1ccccc1N(C)S(=O)(=O)c1ccc(Cl)c(C(=O)N2CCC(C(N)=O)CC2)c1,-15.9%
12,COc1cccc(CNCCSc2nnnn2C)c1OCc1ccccc1Cl,-75.4% (active)
13,Cc1ccccc1NC(=O)Cn1c(=O)n(Cc2ccco2)c(=O)c2ccc(C(=O)NC3CCCC3)cc21,36.1%
14,COc1ccc(-n2nnc(-c3nsc(NC(=O)c4ccc(C)c(C)c4)n3)c2C)cc1Cl,-9.03%
15,COc1ccccc1Nc1cc(C(=O)NCCCN(C)C2CCCCC2)c2ccccc2n1,-98.1% (active)
16,CCOc1ccc(-c2nonc2NC(=O)c2oc3ccc(CC)cc3c2C)cc1,29.2%
17,Cc1cccn2c(=O)c(/C=C(\C#N)C(N)=O)c(N3CCCCCC3)nc12,-70.1% (active)
18,O=C(CSCc1c(Cl)cccc1Cl)NN1C(=O)c2ccccc2C1=O,12.2%
19,Cc1ccc(CNC(=O)C2CC(c3ccccc3[N+](=O)[O-])=NO2)o1 (stereo unspecified),-11.5%
20,CCOC(=O)C1CCN(C(=O)Nc2cccc(OC)c2)CC1,5.16%
